# According to the supplement of paper PMC4206461:
# Test system: Pseudomonas aeruginosa PA14 wild type
# Experiment: respiration area under curve with compound as sole nitrogen source, 24 h (OmniLog AUC (arbitrary units)); higher = more respiration / better utilisation as nitrogen source
# Protocol: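 Biolog Phenotype MicroArray plates PM6-PM8: each di/tripeptide is the sole nitrogen source (IF-0 medium with succinate/ferric citrate and dye mix A). Tetrazolium reduction was read in the OmniLog every 15 min for 24 h at 37°C and summarised as area under the respiration curve (arbitrary units). The paper counts values below 2000 as no respiration and above 8000 as solid respiration. Replicate datasets are averaged.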
row,Compound,respiration area under curve
1,CC(C)C[C@H](NC(=O)CNC(=O)CN)C(=O)O (plate: PM8),10400 (active)
2,CC(C)C[C@@H](NC(=O)CNC(=O)CN)C(=O)O (plate: PM8),5880 (active)
